Experimental findings from PubChem BioAssay are described below.

Test [1] is described as follows: rapamycin-like changes in RPL19A-GFP expression – cell-based, S. cerevisiae, multiplex flow cytometry, primary screen (AID 1862; in the data active means percent of DMSO control GFP below about 86%;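 further: lower values mimic rapamycin by blocking the RPL19A rise seen in DMSO cells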). Particulars: S. cerevisiae RPL19A-GFP strain, flow cytometry fluorescence, 3 h; at 10 µM; stronger effect = lower value. Background: A flow cytometer gives signals particle by particle.
Test [2] in a line: TOR pathway GLN3 branch reporter MEP2-GFP changes – S. cerevisiae, multiplex flow cytometry, primary screen (AID 1867;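 active means GFP response, as percent of the DMSO control, above the screen-wide mean plus 3 SD, about 139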;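 further: median GFP channel fluorescence of barcode-gated MEP2-GFP cells measured by flow cytometry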). Particulars: S. cerevisiae MEP2-GFP strain, 3 h, at 10 µM, stronger effect = higher value, 100% means same as DMSO wells.
The nature of test [3]: TOR pathway RTG branch CIT2 reporter changes – S. cerevisiae, GFP fusion, multiplex flow cytometry, primary screen (AID 1870;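 active means percent response above a set limit, the screen-wide mean plus 3 SD, cut at about 130% in these data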;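 further: barcoded CIT2-GFP strain pooled with four other GFP strains with rapamycin as positive control; median GFP fluorescence per well over plate mean of DMSO wells so 100% = DMSO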). Particulars: S. cerevisiae CIT2-GFP expression, 3 h, at 10 µM, stronger effect = higher value.
Test [4] can be described thus: TOR pathway LAP4-GFP level changes – S. cerevisiae, multiplex flow cytometry, primary screen (AID 1873;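 active means GFP signal, as percent of the solvent control, above the screen mean plus 3 SD, about 149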). The settings on record: S. cerevisiae LAP4-GFP expression, 3 h, at 10 µM, stronger effect = higher value.
Test [5] can be described thus: yeast AGP1-GFP level changes, GLN3 branch – cell-based, multiplex flow cytometry, S. cerevisiae, primary screen (AID 1887;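 active means GFP signal above the screen-wide mean plus 3 SD, that is over about 124.5% of the solvent control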;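 further: AGP1-GFP fusion strain of S. cerevisiae within a five-strain barcoded multiplex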). Particulars: 3 h, at 10 µM, stronger effect = higher value.
A short description of test [6]: reduced mouse 2C T cell binding to pMHC/ICAM-1 vesicles – MLPCN validation set, flow cytometry, LFA-1/ICAM-1 modulator project, pilot screen (AID 2523;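 active means response below a set limit, under 55% cells CD8-positive and vesicle-bound, and CD8 cells' 90th-percentile brightness under 279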;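 on vesicle binding response: mean PE anti-B7-1 fluorescence of CD8+ cells relative to row control; 100% = QL9-loaded vesicles with DMSO vehicle in the same plate row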). The settings on record: 2C mouse CD8+ T cells, at 7 µM, stronger effect = lower value; double positive events: measured here: CD8+/vesicle+ event percentage.
Test [7] concerns the target Integrin beta-1 (Homo sapiens) + Integrin alpha-4 (Homo sapiens) (UniProt P13612+P05556). Put plainly: alpha4beta1 integrin LIBS antibody binding reduction – U937 cells, HUTS-21 mAb, flow cytometry, validation set, VLA-4 allosteric modulator project, pilot screen (AID 2674;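 active means inhibition above 50%, about 3 SD of the validation set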;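 further: antibody binding induced by the VLA-4 ligand LDV present at three times its Kd; 0% = LDV ligand with antibody and no compound and 100% = antibody without LDV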). Particulars: HUTS-21 LIBS mAb binding, at 6.7 µM, stronger effect = higher value, binding induced by LDV ligand.

Test [8] in a line: calorie-restriction mimetic ROS inhibitors, yeast – validation compound set, pilot screen (AID 2706;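 active means superoxide response below 65% of plate, a cut near 3 SD across the whole screen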;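 further: yeast exposed to compound for one week at 30 degrees C before staining; 100% = mean of all compound wells on the same plate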). Particulars: S. cerevisiae aging, superoxide DHE fluorescence; at 10 µM, stronger effect = lower value.
Test [9] has as its target Beta-adrenergic receptor kinase 1 (Homo sapiens) (UniProt P25098). In words: GRK2 binders displacing RNA aptamer, biochemical, validation, human GRK2, bead flow cytometry (AID 488806;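 active means aptamer binding inhibition above 30%, about 3 SD of noise from non-fluorescent compounds; inactive means inhibition at or below 30%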). The settings on record: bead-bound GRK2, FAM-aptamer displacement, at 10 µM, stronger effect = higher value.
Test [10] has as its target AP-2 complex subunit beta (Homo sapiens) (UniProt P63010). Put plainly: beta-arrestin/AP2 interaction blockers – biochemical, validation set, GST-AP2 beads, flow cytometry, pilot screen (AID 504541;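 active means inhibition above 54%, about 3 SD of non-fluorescent compounds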;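 further: AP2 carries R879A mutation and is captured from E. coli lysate; bead-bound FITC arrestin peptide fluorescence measuring arrestin peptide binding to AP2; 0% = DMSO wells and 100% = excess unlabeled arrestin peptide control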). The settings on record: FITC arrestin peptide, at 10 µM, stronger effect = higher value, AP2 beta2 appendage fragment, R879A mutant.
Test [11] is described as follows: cytosolic pH regulators acting via V-ATPase – S. cerevisiae, pHLuorin, HTS validation (AID 504600; in the data active means response above about 15%;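 further: plate controls were DMSO for no effect and reference compound for full effect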). The settings on record: V-ATPase proton transport, at 10 µM, stronger effect = higher value.
Test [12] relates to anti-desmoglein-3 scFv antibody binding to human DSG3. In words: blockers of pathogenic pemphigus antibody–desmoglein-3 binding – biochemical, validation compound set, bead-based, flow cytometry, pilot screen (AID 588368;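 active means binding below the plate cutoff, the plate median minus 3 SD, with a reading above zero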;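 further: signal is the median channel fluorescence of bead-bound GFP antibody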). Particulars: Protein G beads, DSG3-Fc, scFv-GFP binding, at 10 µM, stronger effect = lower value.
A short description of test [13]: Nile Red efflux blockade in pump-expressing yeast – validation compound set, multiplex, phenotypic, pilot screen (AID 588506;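 active means efflux inhibition above 0.42, the validation set average plus 4 SD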;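 further: Nile Red retained in cells so higher fluorescence means more efflux inhibition; 0 = negative control wells and 1 = enniatin B 25 µM full block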). The settings on record: S. cerevisiae pump-expressing triplex, Nile Red efflux flow cytometry; at 10 µM; stronger effect = higher value; the pumps come from Candida albicans.
Test [14] addresses ATP-binding cassette sub-family B member 6 (Homo sapiens) (UniProt Q9NP58). Put plainly: blockers of ABCB6-driven porphyrin uptake – K562-ABCB6 cells, flow cytometry, validation set, pilot screen (AID 588550;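 active means inhibition above the screen-wide mean plus 3 SD, about 51%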;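 further: 0% = DMSO wells and 100% = benzethonium chloride 70 µM positive control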). Particulars: K562-ABCB6 porphyrin accumulation, 1 h, at 10 µM, stronger effect = higher value.
Test [15] is described as follows: AML differentiation inducers, ER-HoxA9 marrow cells – cell-based, GFP/MAC1 double positive, flow cytometry, validation set, primary screen (AID 588685).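 Further: compound exposure lasts four days before antibody staining and flow analysis; 0% = DMSO wells and 100% = 5 µM fulvestrant positive control.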 The settings on record: stronger effect = higher value, normalized: vehicle 0, fulvestrant 100.

Inconclusive results are not listed. Calls of active or inactive are those of the source.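 How the source made its calls, unless noted: active means differentiation response of at least 50%, scaled between solvent and reference control, from cells with both markers; inactive means the rest.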

As a reminder, the inhibition is the change of the read-out against control, counted positive when it falls.

Chain of Beta-adrenergic receptor kinase 1 (Homo sapiens) (P25098 whole entry, looked up): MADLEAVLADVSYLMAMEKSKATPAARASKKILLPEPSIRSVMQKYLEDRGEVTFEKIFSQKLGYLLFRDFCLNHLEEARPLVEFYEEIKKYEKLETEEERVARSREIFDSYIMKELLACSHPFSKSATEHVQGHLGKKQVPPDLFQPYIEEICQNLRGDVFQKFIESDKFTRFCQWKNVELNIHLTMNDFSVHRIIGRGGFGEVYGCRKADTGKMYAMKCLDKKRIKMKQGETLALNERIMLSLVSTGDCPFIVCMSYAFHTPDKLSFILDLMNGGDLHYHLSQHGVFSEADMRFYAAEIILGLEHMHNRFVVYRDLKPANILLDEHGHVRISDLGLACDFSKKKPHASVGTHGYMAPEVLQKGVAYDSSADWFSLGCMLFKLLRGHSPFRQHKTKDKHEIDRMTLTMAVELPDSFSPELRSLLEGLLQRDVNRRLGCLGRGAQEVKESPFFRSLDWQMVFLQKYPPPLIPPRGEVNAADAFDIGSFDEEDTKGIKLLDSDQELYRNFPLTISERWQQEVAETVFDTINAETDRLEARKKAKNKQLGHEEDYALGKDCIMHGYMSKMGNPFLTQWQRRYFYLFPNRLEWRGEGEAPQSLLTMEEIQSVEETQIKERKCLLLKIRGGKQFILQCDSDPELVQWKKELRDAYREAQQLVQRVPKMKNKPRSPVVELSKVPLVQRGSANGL
Chain of ATP-binding cassette sub-family B member 6 (Homo sapiens) (Q9NP58 whole entry, looked up): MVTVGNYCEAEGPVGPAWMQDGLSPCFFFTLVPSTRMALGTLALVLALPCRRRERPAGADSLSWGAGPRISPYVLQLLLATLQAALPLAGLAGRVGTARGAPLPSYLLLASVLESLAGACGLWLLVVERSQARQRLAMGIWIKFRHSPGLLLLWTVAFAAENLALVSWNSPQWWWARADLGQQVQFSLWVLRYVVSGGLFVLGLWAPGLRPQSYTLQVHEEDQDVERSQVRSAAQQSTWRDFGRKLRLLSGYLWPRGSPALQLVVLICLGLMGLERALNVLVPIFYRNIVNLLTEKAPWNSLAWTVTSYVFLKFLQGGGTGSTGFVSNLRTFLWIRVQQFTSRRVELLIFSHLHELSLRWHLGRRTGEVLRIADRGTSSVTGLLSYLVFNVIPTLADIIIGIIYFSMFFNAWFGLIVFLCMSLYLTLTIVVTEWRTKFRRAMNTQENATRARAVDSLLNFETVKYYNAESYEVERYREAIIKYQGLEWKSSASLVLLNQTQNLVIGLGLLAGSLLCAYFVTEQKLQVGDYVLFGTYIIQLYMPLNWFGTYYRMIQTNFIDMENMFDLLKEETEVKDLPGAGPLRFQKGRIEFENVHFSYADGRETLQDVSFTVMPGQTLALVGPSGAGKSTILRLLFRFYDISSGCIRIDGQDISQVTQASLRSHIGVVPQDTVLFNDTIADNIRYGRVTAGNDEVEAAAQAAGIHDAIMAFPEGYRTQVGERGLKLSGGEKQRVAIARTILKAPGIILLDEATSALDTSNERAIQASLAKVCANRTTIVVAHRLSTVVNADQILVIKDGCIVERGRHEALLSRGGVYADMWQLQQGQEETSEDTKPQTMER
Chain of Integrin beta-1 (Homo sapiens) + Integrin alpha-4 (Homo sapiens) (P05556 whole entry, looked up): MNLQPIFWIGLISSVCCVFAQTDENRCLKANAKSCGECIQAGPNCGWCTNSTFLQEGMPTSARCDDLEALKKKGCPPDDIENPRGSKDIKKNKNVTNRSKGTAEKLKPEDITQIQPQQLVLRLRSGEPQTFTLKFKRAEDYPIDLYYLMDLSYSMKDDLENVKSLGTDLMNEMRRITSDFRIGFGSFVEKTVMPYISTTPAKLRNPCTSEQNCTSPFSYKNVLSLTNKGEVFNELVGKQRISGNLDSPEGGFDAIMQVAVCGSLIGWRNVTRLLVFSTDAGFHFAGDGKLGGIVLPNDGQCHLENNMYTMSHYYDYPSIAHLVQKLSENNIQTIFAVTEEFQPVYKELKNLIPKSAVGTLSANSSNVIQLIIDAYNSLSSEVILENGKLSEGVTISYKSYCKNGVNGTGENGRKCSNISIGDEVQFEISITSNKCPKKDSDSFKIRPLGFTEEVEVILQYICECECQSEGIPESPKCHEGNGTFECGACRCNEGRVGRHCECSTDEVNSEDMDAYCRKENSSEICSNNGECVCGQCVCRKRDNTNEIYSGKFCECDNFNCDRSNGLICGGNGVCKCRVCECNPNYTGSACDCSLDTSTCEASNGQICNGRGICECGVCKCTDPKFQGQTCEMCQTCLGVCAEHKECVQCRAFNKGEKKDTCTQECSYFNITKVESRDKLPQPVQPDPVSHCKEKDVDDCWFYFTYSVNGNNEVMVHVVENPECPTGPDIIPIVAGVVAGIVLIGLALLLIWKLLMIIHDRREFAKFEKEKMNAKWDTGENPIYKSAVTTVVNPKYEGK
Chain of Integrin beta-1 (Homo sapiens) + Integrin alpha-4 (Homo sapiens) (P13612 whole entry, looked up): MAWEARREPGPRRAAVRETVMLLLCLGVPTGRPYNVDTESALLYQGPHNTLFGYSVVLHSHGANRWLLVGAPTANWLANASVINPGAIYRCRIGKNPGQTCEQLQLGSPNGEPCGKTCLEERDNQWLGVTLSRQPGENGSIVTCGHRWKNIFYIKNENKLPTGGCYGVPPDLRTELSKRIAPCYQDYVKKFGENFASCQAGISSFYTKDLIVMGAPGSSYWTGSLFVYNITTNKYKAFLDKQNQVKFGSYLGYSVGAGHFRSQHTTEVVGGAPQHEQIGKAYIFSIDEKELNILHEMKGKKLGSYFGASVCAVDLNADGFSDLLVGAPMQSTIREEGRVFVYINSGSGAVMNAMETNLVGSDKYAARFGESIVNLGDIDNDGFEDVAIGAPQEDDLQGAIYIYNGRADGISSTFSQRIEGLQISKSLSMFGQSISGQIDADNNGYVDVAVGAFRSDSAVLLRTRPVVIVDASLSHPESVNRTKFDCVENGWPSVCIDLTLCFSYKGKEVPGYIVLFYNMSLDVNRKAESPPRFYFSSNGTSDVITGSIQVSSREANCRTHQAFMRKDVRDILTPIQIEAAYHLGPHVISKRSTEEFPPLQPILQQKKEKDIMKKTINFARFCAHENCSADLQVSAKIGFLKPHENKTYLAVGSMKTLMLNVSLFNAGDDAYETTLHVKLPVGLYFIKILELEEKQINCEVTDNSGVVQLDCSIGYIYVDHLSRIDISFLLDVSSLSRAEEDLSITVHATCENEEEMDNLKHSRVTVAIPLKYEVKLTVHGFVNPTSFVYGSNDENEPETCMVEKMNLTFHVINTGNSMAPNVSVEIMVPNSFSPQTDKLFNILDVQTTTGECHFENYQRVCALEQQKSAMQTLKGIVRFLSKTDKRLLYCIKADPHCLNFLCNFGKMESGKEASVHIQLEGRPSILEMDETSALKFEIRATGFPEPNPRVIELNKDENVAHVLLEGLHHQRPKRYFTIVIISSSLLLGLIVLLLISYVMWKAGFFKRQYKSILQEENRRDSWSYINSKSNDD
Chain of AP-2 complex subunit beta (Homo sapiens) (P63010 whole entry, looked up, the tested form may be a part, one chain of several): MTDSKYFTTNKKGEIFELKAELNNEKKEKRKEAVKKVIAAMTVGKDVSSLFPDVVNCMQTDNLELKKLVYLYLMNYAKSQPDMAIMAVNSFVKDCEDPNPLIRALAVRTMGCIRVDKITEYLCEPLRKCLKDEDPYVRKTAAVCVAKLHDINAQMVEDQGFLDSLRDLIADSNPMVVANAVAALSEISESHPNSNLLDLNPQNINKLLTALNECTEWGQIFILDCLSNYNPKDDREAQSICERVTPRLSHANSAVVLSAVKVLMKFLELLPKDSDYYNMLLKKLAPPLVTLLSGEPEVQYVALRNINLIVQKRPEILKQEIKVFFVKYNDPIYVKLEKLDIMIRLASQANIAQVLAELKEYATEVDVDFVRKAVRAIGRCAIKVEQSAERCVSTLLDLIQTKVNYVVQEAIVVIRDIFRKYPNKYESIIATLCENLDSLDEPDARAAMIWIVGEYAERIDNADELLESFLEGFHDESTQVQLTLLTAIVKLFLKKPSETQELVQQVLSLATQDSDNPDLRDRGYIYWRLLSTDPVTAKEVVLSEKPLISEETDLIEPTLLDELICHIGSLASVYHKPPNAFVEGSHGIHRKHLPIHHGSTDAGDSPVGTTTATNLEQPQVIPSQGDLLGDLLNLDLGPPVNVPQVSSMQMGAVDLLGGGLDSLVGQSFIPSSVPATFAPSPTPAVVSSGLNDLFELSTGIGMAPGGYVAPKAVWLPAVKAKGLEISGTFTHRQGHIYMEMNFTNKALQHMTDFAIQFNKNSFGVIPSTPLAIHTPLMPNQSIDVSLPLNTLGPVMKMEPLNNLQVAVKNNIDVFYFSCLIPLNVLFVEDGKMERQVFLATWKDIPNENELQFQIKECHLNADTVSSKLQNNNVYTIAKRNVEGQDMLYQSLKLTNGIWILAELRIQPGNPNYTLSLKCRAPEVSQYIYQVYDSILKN

On to `Cc1cc(OC(C(=O)O)c2ccccc2)c2c(C)c(Cc3ccccc3)c(=O)oc2c1` (stereo not given), for which the percent of DMSO control GFP in test [1] is 103% (inactive). For the same compound, the GFP response vs DMSO is 98.9% (inactive) in [2] and 100% (inactive) in [4]. In addition, the percent response of DMSO control in [3] is 97.9% (inactive). Besides, in test [5], the GFP response, % of DMSO is 95.1% (inactive). The compound also had a double positive events in test [6] of 54.5%. The vesicle binding response in [6] is 160% (inactive). Further, the inhibition in test [7] was -3.04% (inactive); in [10], 1.35% (inactive); in test [14], 7% (inactive). For the same compound, in [8], the superoxide response (% of plate) was 115% (inactive). The aptamer binding inhibition in test [9] was 2% (inactive). The response in [11] was 5.52% (inactive). In addition, the binding (% of control) in test [12] was 95.4% (inactive). Moreover, the efflux inhibition (fraction of control) in [13] was -0.05 (inactive). Further, in [15], the differentiation response was -3.43% (inactive).

On to `CCCCC1C(=O)N(c2ccccc2)N(c2ccccc2)C1=O`, for which the percent of DMSO control GFP in test [1] was 98.1% (inactive). Besides, the GFP response vs DMSO in test [2] was 117% (inactive); in test [4], 89.7% (inactive). Also, in [3], the percent response of DMSO control is 101% (inactive). Also, in test [5], the GFP response, % of DMSO is 97.5% (inactive). Also, the double positive events in test [6] turned out to be 66%. In [6], the vesicle binding response is 258% (inactive). In addition, the inhibition was 3.55% (inactive) in [7], 33.1% (inactive) in test [10] and 8% (inactive) in [14]. Further, the superoxide response (% of plate) in test [8] was 94.9% (inactive). Also, the aptamer binding inhibition in test [9] is 0% (inactive). Besides, in [11], the response is -1.74% (inactive). Besides, the binding (% of control) in [12] was 111% (inactive). Also, the efflux inhibition (fraction of control) in test [13] is -0.06 (inactive). Also, the differentiation response in [15] is 17.2% (inactive).

`COC(=O)c1cc(OC)c(OC)c(OC)c1[N+](=O)[O-]`: in test [1], the percent of DMSO control GFP is 103% (inactive). The GFP response vs DMSO in [2] is 97.9% (inactive); in test [4], 108% (inactive). In addition, the percent response of DMSO control in test [3] was 107% (inactive). Moreover, the GFP response, % of DMSO in test [5] was 105% (inactive). The compound also showed a double positive events in [6] of 58.1%. Moreover, in test [6], the vesicle binding response was 186% (inactive). The values for the inhibition in [7], in [10] and in [14] were -0.24% (inactive), -11.6% (inactive) and 3% (inactive), respectively. Moreover, the superoxide response (% of plate) in test [8] is 107% (inactive). The aptamer binding inhibition in [9] was 4% (inactive). Further, the response in test [11] is 39.5% (active). In test [12], the binding (% of control) was 99% (inactive). Also, in [13], the efflux inhibition (fraction of control) is 0.14 (inactive). Moreover, the differentiation response in test [15] is -21.2% (inactive).

Consider `CCN(CC)CCOC(=O)C1(C2CCCCC2)CCCCC1`, for which the percent of DMSO control GFP in test [1] is 110% (inactive). For the same compound, the GFP response vs DMSO is 101% (inactive) in [2] and 110% (inactive) in test [4]. In addition, the percent response of DMSO control in [3] was 106% (inactive). Also, in test [5], the GFP response, % of DMSO was 108% (inactive). The compound also gave a double positive events in test [6] of 50.5%. In addition, the vesicle binding response in test [6] is 162% (inactive). The inhibition in test [7] was 5.36% (inactive); in [10], -6.04% (inactive); in test [14] it was -45% (inactive). Further, the superoxide response (% of plate) in test [8] was 110% (inactive). Also, the aptamer binding inhibition in test [9] was -2% (inactive). Besides, the response in test [11] was 1.87% (inactive). Besides, the binding (% of control) in test [12] is 101% (inactive). Also, the efflux inhibition (fraction of control) in test [13] was 0.25 (inactive). Moreover, in test [15], the differentiation response is -27.6% (inactive).

In the case of `CCOc1cccc(N2C(=O)CC(N(CCc3ccc(OC)c(OC)c3)C(=O)CC)C2=O)c1` (stereo not given), the percent of DMSO control GFP in [1] was 101% (inactive). The results for the GFP response vs DMSO in test [2] and in test [4] were 105% (inactive) and 98.4% (inactive), respectively. Also, the percent response of DMSO control in test [3] was 104% (inactive). The GFP response, % of DMSO in [5] is 100% (inactive). Moreover, the double positive events in test [6] was 59.7%. For the same compound, the vesicle binding response in test [6] was 184% (inactive). For the same compound, the inhibition was 0% (inactive) in test [7], 27.3% (inactive) in [10] and 5% (inactive) in test [14]. In test [8], the superoxide response (% of plate) is 94% (inactive). The aptamer binding inhibition in test [9] was 2% (inactive). Further, the response in [11] is -1.88% (inactive). For the same compound, the binding (% of control) in [12] is 100% (inactive). The efflux inhibition (fraction of control) in test [13] is -0.2 (inactive). For the same compound, in [15], the differentiation response is -18% (inactive).
